Bioassay records: PubChem BioAssay, National Center for Advancing Translational Sciences (NCATS)
MBNL1-CUG inh = inhibitors of human MBNL1 binding to CUG repeat RNA. Q9NR56. TR-FRET MBNL1-His/biotin-(CUG)12 binding, 665/545 ratio. Potency, µM (highest dose often 57.5 µM), inactives show at the highest dose activity change, negative = inhibition, most hits filed as inhibitors. 0.036% of 280,000 active; active = well fitted inhibition curve with a large enough effect in the signal ratio, with a control signal flat, not every such curve was filed as active; inconclusive = small, poorly fitted or top-dose-only effect, or effect the other way, or a change in a side signal; inactive = no such curve, though single readings can be large or run the other way; the % refers to the signal ratio; also: potency is read from the fitted curve at half-maximal effect; % is scaled to controls: 0 for no effect and ±100 for the full control effect
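Compound titration spanned 92 nM–58 uM against the MBNL1-His/biotin-(CUG)12 complex. After 60 min at room temperature with 5 nM streptavidin-XL665 and 0.055 ng/ul terbium anti-His, ratiometric 665/545 nm emission (Ex 340 nm) normalized to controls.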
Six1-Eya2 inh = inhibitors of human Six1/Eya2 interaction; AID 651725; activity change, % (concentration not given with the values); 0.56% of 360,000 active; AlphaScreen GST-Six1/His-Eya2 binding, biochemical; stronger effect = lower value; also: % is scaled to controls: 0 for no effect and ±100 for the full control effect
Target sequence (O00167 whole entry, looked up): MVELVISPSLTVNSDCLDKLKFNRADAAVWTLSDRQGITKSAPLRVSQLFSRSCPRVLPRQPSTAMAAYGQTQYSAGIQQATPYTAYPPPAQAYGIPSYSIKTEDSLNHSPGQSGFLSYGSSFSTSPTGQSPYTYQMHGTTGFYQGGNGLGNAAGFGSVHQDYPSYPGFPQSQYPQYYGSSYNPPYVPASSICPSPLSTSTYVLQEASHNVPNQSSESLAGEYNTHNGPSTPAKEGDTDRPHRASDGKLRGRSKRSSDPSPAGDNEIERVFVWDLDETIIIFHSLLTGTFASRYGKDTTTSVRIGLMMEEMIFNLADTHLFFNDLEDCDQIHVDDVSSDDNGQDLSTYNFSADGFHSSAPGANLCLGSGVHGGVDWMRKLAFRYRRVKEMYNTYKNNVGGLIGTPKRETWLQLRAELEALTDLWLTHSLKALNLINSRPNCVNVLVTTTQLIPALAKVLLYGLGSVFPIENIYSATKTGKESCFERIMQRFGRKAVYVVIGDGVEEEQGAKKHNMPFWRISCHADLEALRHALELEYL
Target sequence (Q15475 whole entry, looked up): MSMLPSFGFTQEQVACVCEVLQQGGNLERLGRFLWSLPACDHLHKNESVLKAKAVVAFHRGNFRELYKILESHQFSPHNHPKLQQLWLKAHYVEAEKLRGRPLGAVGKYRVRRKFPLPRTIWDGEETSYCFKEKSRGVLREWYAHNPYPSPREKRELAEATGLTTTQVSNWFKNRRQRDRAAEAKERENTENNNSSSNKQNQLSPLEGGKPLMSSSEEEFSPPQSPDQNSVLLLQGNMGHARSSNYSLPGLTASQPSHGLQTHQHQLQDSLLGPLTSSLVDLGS
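AlphaScreen with GST-Six1 and His-Eya2 (5X mix: 250 nM and 500 nM), glutathione donor and nickel acceptor beads; buffer 50 mM Tris pH 8.0, 300 mM NaCl, 1 mM TCEP; 1 h at 37 C in the dark.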
CtBP-E1A blk = inhibitors of CtBP/E1A interaction | AID 651724 | activity change, % (concentration not given with the values) | 0.49% of 340,000 active | AlphaScreen GST-E1A/His-CtBP binding, 1536-well; stronger effect = lower value; also: % is scaled to controls: 0 for no effect and ±100 for the full control effect
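Homogeneous bead-based format: GST-tagged E1A captured on glutathione donor beads, His-tagged CtBP on nickel acceptor beads; compounds precede bead addition by 2 h at 37 °C.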
uPA generation = inhibitors of cell surface uPA generation; cell surface uPA generation assay, qHTS; 0.31% of 330,000 active; Potency, µM (titrated, usually from 38.3 µM), inactives show top-dose activity change, negative = inhibition, most hits filed as inhibitors; active = well fitted inhibition curve with a large enough effect; inconclusive = small, poorly fitted or top-dose-only effect; inactive = no such curve, though single readings can be large or run the other way; tested in mouse RAW 264.7 cells; also: potency is read from the fitted curve at half-maximal effect; % is scaled to controls: 0 for no effect and ±100 for the full control effect; nearly all actives have a fitted effect of over 55% in size
Mito fusion act = mitochondrial division inhibition or fusion activation | Potency, µM (doses to about 46.1 µM), without a hit: at the top dose growth rescue (activation), hits mostly activators | AID 485298 | 0.23% of 320,000 active | S. cerevisiae fusion-defective mutant growth rescue, CellTiterGlo 48 h; active = well fitted activation curve with a large enough effect; inconclusive = small, poorly fitted or top-dose-only effect; inactive = no such curve, though single readings can be large or run the other way; also: potency is read from the fitted curve at half-maximal effect; % of control where 0% means no effect; nearly all actives have a fitted effect of over 45% in size
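Temperature-sensitive fusion-defective S. cerevisiae (e.g. fzo1-1, mgm1-5) were grown with compound in YPEG medium (3% ethanol, 3% glycerol) for 48 hours at 37C. Growth rescue was measured as viability by CellTiterGlo luminescence after 10 minutes at ambient.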
Starred values were filed as active, the others as inactive; ? = inconclusive; . = no result shown; ! = not confirmed by another sample; [ ] = remark or other dose. A selection: hits, their analogues and other compounds. The true share with any hit is near 1.1%. Rule as the data show it, unless noted: active = activity change below about -65%; inconclusive = mostly about -30% to -63%; inactive = weaker than that.

SMILES	MBNL1-CUG inh	Six1-Eya2 inh	CtBP-E1A blk	uPA generation	Mito fusion act
Cc1ccc(NC(=O)CNC(=O)c2ccc3c(c2)OCO3)nc1	-5%	2	1	3%	0%
CCCCC[C@H](O)/C=C/[C@@H]1[C@@H](C/C=C\CCCC(=O)O)[C@@H](O)C[C@H]1O	35%	-1	-2	-11%	9%
COc1ccc(OC)c(/C=C/C(=O)OCC(=O)N2C(C)CCCC2C)c1 (stereo not given)	.	-67*	-94*	-16%	.
CC1=Nc2ccccc2/C1=C/c1sc(=S)n(-c2cccc(C(=O)O)c2)c1O	14%	?	-67*	4%	-5%
COc1ccc(Nc2cc3n(c(=O)n2)CCc2cc(OC)c(OC)cc2-3)cc1	?	-79*	?	-14%	21%
O=C(O)CC(NC(=O)C1CCCCC1)c1cc([N+](=O)[O-])ccc1Cl (stereo not given)	?	-2	5	-4%	3%
Cc1ccc(C(=O)N/C(=C\c2ccco2)C(=O)NCCCn2ccnc2)cc1	.	-77*	-18	8%	-5%
Cc1cc(C)c(NC(=O)c2sc3nc4c(cc3c2N)C(=O)CC(C)(C)C4)c(C)c1	5%[11.5 µM]	-2	.	18%	13µM*
O=Cc1ccc(N2N=C(c3ccccc3)CC2c2ccccc2)cc1 (stereo not given)	13%	94	24	-12%	8.9µM*
COc1cccc(/C=N/NC(=O)CSc2cccc3cccnc23)c1	?	-94*	-94*	?	1%
O=C(CSc1nnc(-c2ccc(C(F)(F)F)cn2)o1)Nc1cccc(Cl)c1	0%	-71*	?	-2%	-1%
CSS(=O)(=O)c1cccc2cccnc12	0%	?	-70*	1%	2%
ON(CCc1ccccn1)CCc1ccccn1	.	?	-24	-5%	.
Oc1ccc(/C=N/Nc2nc(-c3cccnc3)nc3ccccc23)c(O)c1	?	-67*	-79*	0%	3%
COC(=O)c1cc(O)cc(OC)c1Oc1cc(C)cc(O)c1C(=O)O	?	?	-6	0.89µM*	-8%
O=C(NCc1ccccc1Cl)c1ccc2nc([C@H]3C[C@H](O)[C@@H](CO)O3)[nH]c2c1	.	8	-19	.	.
O=C(N/N=C/c1ccc(-c2ccc(Cl)c(C(=O)O)c2)o1)c1cc2c(ccc3ccccc32)o1	28%	?	-85*	-3%	5%
CC(C)C[C@@H](COCc1ccc(Cl)cc1)N1CCN(C(=O)c2ccc(C(F)(F)F)cc2)CCC1=O	.	-1	8	.	.
O=C(O)CCN1C(=O)/C(=C\c2ccc(-c3nc4ccccc4s3)o2)SC1=S	3%	?	-75*	1%	0%
COc1ccc(N=C2S/C(=C\c3ccc(OCC(=O)O)cc3)C(=O)N2CCc2c[nH]c3ccccc23)cc1	-23%	-80*	-20	2%	2%
CCCCOC(=O)c1ccc(NC(=O)COC(=O)CN2C(=O)NC3(CCCC3)C2=O)cc1	.	-5	-3	0%	.
COc1ccc(OCCCC(=O)Nc2nc(-c3ccccn3)cs2)cc1	34%	-24	-26	3%	-5%
COc1ccc(OC)c(/C=C/C(=O)OCC(=O)Nc2cccc(C(C)=O)c2)c1	.	-3	-15	-2%	7%
Cc1cc(C(=O)N/N=C/c2cc(Cl)cc([N+](=O)[O-])c2O)c2ccccc2n1	?	-89*	-91*	-7%	11%
COc1ccc(-c2oc3c(c2C#CC2(O)CCCCC2)C(OC)CCC3)cc1 (stereo not given)	.	10	0	.	.
SMILES	MBNL1-CUG inh	Six1-Eya2 inh	CtBP-E1A blk	uPA generation	Mito fusion act
O=C(N/N=C/C(Cl)=C/c1ccc([N+](=O)[O-])cc1)C(=O)Nc1cccc(C(=O)O)c1	.	?	-92*	?	-2%
Cc1noc(C)c1C(=O)Nc1nc2ccccc2s1	.	-6	5	-7%	8%
COCCNC(=O)C(=O)NNS(=O)(=O)c1ccc(Cl)cc1	-7%	2	12	4%	-2%
O=C1C=CC(n2cc(F)c(=O)[nH]c2=O)O1 (stereo not given)	.	-11	-16	.	.
COc1cnc(-c2ccccn2)[nH]c1=O	.	-91*	-94*	2%	-3%
N#C/C(=C\c1ccc(O)c(O)c1)C(=O)N1CCCC1	6%	-9	4	?	1%
CCN(CC)c1ccc(/C=N/N2CCN(Cc3ccccc3Cl)CC2)cc1	2%	-74*	-27	1%	-7%
O=C(O)c1ccc2c(c1)C(=O)N([C@@H](C(=O)O)C(c1ccccc1)c1ccccc1)C2=O	.	.	.	.	4%
C/C(=N\Nc1nc(C)cc(-c2ccccc2)n1)c1ccc(O)cc1	9%	-3	-1	10µM*	-11%
O=C(N/N=C(\c1ccccc1)c1ccccn1)c1cccc([N+](=O)[O-])c1	?	-91*	.	?	-2%
Cc1ccc(S(=O)(=O)NC2c3cccc4cccc(c34)C2Sc2ncccn2)cc1 (stereo not given)	7%	1	-4	-2%	14µM*
N#Cc1c(NC(NC(=O)c2ccco2)C(=O)c2ccccc2)sc2c1CCCC2 (stereo not given)	3%	-14	-5	-6%	13µM*
CN1CCN(C2CN(Cc3cn(Cc4ccccc4)nn3)S(=O)(=O)C2)CC1 (stereo not given)	.	9	-12	.	.
CCOc1ccc(/C=N/Nc2nc(C)cs2)c(O)c1	9%	-68*	?	12%	-13%
COc1cc(CNC(=O)CCCCCCC(C)C)ccc1O	.	0	4	?	18µM*!
CCc1ccc(C(=O)NNC(=O)CN2C(=O)NC3(CCCC3)C2=O)cc1	.	1	.	-10%	-3%
CCCNC(=O)C1(C)CCN(Cc2ccc(OCc3ccccc3)cc2)C1 (stereo not given)	.	4	-7	.	.
O=C(Nc1cccc(O)c1)c1ccccc1[N+](=O)[O-]	?	2	2	3%	1%
CCc1nc2ccc(C(=O)NCCCn3ccnc3)cn2c1N(C)Cc1nccs1	.	1	-15	.	.
O=C(Oc1ccc(C(=S)N2CCOCC2)cc1)c1ccc(Br)cc1	12%	-89*	8	3%	1%
Cc1cc(N2CCN(c3ccc(C(F)(F)F)cc3[N+](=O)[O-])CC2)c2ccccc2n1	?	-4	.	14µM*	-7%
COC(=O)c1c(C(=O)OC)c2ccccn2c1C(=O)c1ccccc1	19%	2	11	-6%	5%
Cc1onc(-c2ccccc2Cl)c1C(=O)N1CCN(c2ccccc2)CC1	-3%	-4	-16	-17%	6%
CC(C)C(N)c1csc(Nc2ccc(C(F)(F)F)cn2)n1 (stereo not given)	.	-21	?	.	.
Cc1nc2ccccc2c(=O)n1NC(=O)c1ccccc1Br	-2%	8	-3	-8%	-3%
CC(C)NCC(O)c1ccc(O)c(O)c1 (stereo not given)	-6%	8	-1	?	-6%
C#CC(c1ccccc1)(c1ccccc1)n1ccnc1	.	-12	0	.	.
